Experimental data taken from PubChem BioAssay (EPA / NIEHS).
Values joined by “and” are separate entries in the source; they are usually repeats but may differ in a detail not shown here. Equal values may be shown once. Inconclusive results are not listed. More than one record can exist for a structure, and the calls need not agree. Active and inactive are the calls of the source. The calls were made as follows: active = hit-call score of the fitted dose curve at least 0.9, where 1 is the maximum; inconclusive = response in the unintended direction; inactive = score below 0.9.

target: Cellular tumor antigen p53 (Homo sapiens) (UniProt P04637); test: TOX21_p53_BLA_p5_ratio: Tox21 HCT-116 p53 Agonism Beta-lactamase Assay, Ratio, Phase 5 (AID 2283599)
Description: TOX21_p53_BLA_p5 is a cell-based, single-readout assay that uses HCT116, a human intestinal cell line, […] in a 1536-well plate.TOX21_p53_BLA_p5_ratio is an assay readout measuring reporter gene via receptor activity and designed using inducible reporter (beta lactamase induction) detected with GAL4 b-lactamase reporter gene. The signal is derived from the ratio of cleaved (ch2) to uncleaved (ch1) reporter gene substrate used as the measure of target activity.Data from the assay component TOX21_p53_BLA_p5_ratio was analyzed into 1 assay endpoint. This assay endpoint, TOX21_p53_BLA_p5_ratio, was analyzed in the positive analysis fitting direction relative to DMSO as the negative control and baseline of activity. Using a type of inducible reporter, gain-of-signal activity can be used to understand changes in the reporter gene as they relate to the gene TP53. Furthermore, this assay endpoint can be referred to as a primary readout, because this assay has produced multiple assay endpoints and this ratio serves a reporter gene function to understand target activity. To generalize the intended target to other relatable targets, this assay endpoint is annotated to the DNA binding intended target family, where the subfamily is tumor suppressor.
Thawing Method: Place 14 mL of pre-warmed thaw medium into a 15 mL of conical tub. Remove the vial of cells to be thawed from liquid nitrogen and thaw rapidly by placing at 37C in a water bath with gentle agitation for 1-2 minutes. Decontaminate the vial by wiping with 70% ethanol before opening in a biological safety cabinet. Transfer the vial contents drop-wise into 14 mL of thaw medium in a sterile 15-mL conical tub. Centrifuge cells at 900 rpm for 4 minutes and resuspend in thaw medium. Transfer contents to the T75 tissue culture flask containing Thaw Medium and place flask in a humidified 37C/5% CO2 incubator. Switch to growth medium at first passage.Propagation Method: Aspirate medium, rinse once in DPBS, add 0.25% Trypsin/EDTA and swirl to coat the cell evenly. Add an equal volume of Growth Medium to inactivate Trypsin after 2-3 minutes incubation at 37C. Centrifuge cells at 900 rpm for 4 minutes and resuspend in growth medium. Cell should be passage or fed at least twice a week.Assay Protocol: Harvest cells from culture in growth medium and resuspend in assay medium. 2.2 Dispense 4000 cells/5 uL/well into 1536-well black/clear bottom plates using a Multidrop dispenser. After the cells were incubated at 37C for 5 hours, 23 nL of compounds dissolved in DMSO were transferred to the assay plate by a PinTool resulting in a 217-fold dilution. Incubate the plates for 16 hours at 37C, 5% CO2. Add 1 uL of 6X LiveBLAzer FRET B/G (CCF4-AM) Substrate Mixture to each well using a BioRAPTR dispenser and incubate the plates at room temperature for 2 hours. Measure fluorescence intensity at 460 and 530 nm emission and 405 nm excitation by an Envision detector. Data is expressed as the ratio of 460nm/530nm emissions. Add 4 uL of Cell-titer Glo to each well using BioRAPTR and incubate the plates at room temperature for 2 hours. Measure fluorescence intensity by a VewLux plate reader.

Cellular tumor antigen p53 (Homo sapiens), sequence (P04637 whole entry, looked up, the tested form may be a part): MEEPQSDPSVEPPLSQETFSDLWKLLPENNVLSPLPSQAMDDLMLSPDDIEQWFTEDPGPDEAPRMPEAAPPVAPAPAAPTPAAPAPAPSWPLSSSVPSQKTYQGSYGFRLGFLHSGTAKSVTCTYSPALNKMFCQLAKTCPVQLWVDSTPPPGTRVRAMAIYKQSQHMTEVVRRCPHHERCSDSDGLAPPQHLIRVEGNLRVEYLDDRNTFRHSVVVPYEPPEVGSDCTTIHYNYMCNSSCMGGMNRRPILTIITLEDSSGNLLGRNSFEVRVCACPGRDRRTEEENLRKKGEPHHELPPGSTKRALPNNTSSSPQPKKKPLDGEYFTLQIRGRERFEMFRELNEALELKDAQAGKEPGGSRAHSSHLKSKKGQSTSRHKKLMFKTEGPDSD

Row | SMILES | outcome | AC50
1 | O=C(OCC1CCC2OC2C1)C1CCC2OC2C1 (stereo not given) | inactive | 
2 | Cc1cccc(OCCOc2cccc(C)c2)c1 | inactive | 
3 | CC(=O)NS(=O)(=O)c1ccc(N)cc1 | inactive | 
4 | CC(=O)[C@H]1[C@H](C#N)C[C@H]2[C@@H]3CC=C4C[C@@H](O)CC[C@]4(C)[C@H]3CC[C@@]21C | inactive | 
5 | CC(C)CC(O)Cc1ccccc1 (stereo not given) | inactive | 
6 | Cc1oncc1C(=O)Nc1ccc(C(F)(F)F)cc1 | inactive | 
7 | CCCNC(=O)NS(=O)(=O)c1ccc(Cl)cc1 | inactive | 
8 | O=C1CCCCCCCCCCCCCCCO1 | inactive | 
9 | O=C(Oc1ccccc1)c1ccc2ccccc2c1O | inactive | 
10 | O=C(O)c1ccccc1Nc1cccc(C(F)(F)F)c1 | inactive | 46.1 µM (active)
11 | NC(CO)(CO)CO | inactive | 
12 | O=C(Nc1ccccc1SSc1ccccc1NC(=O)c1ccccc1)c1ccccc1 |  | 60 µM (active) and 53.4 µM (active)
13 | C=CCOc1c(Br)cc(Br)cc1Br | inactive | 
14 | c1ccc(-c2ccccn2)nc1 | inactive | 
15 | COC(=O)c1c(C)cc(O)c(C)c1O | inactive | 
16 | COc1c2ccoc2cc2oc(=O)ccc12 | inactive | 
17 | CC(C)(c1cc(Br)c(OCCO)c(Br)c1)c1cc(Br)c(OCCO)c(Br)c1 |  | 40.1 µM (active)
18 | CCC(C)(C)C1CCCCC1OC(C)=O (stereo not given) | inactive | 
19 | CC=C1CC2C=CC1C2 (stereo not given) | inactive | 

Row | SMILES | outcome | AC50
20 | CC(=O)Oc1ccc(C)cc1 | inactive | 
21 | CCCCCCCC/C=C\CCCCCCCC(=O)O | inactive | 
22 | O=P(O)(O)Oc1ccccc1 | inactive | 
23 | C[C@]12C=CC(=O)C=C1CC[C@@H]1[C@@H]2[C@@H](O)C[C@@]2(C)[C@H]1CC[C@]2(O)C(=O)CO | inactive | 
24 | CCN(CCO)c1cccc(C)c1 | inactive | 
25 | N[C@H]1C(O)O[C@H](CO)[C@H](O)[C@@H]1O (stereo not given in full) | inactive | 
26 | CCN(Cc1cccc(S(=O)(=O)O)c1)c1ccc(C(=C2C=CC(=[N+](CC)Cc3cccc(S(=O)(=O)[O-])c3)C=C2)c2ccccc2)cc1 | inactive | 
27 | C=CC(=O)OCCOC(=O)C=C | inactive | 
28 | C/C=C\C/C=C/CCCCCCCCOC(C)=O | inactive | 
29 | CCCCCCCCO[C@@H]1O[C@H](CO)[C@@H](O)[C@H](O)[C@H]1O | inactive | 
30 | C=C(C)[C@@H]1CCC2=CCC[C@@H](C)[C@]2(C)C1 | inactive | 
31 | CCN(CC#N)c1cccc(C)c1 | inactive | 
32 | CCCCC/C=C\CCC=O | inactive | 
33 | C=C[Si](OC(C)=O)(OC(C)=O)OC(C)=O | inactive | 
34 | C=C[C@](C)(O)CC[C@@H]1[C@@]2(C)CCCC(C)(C)[C@@H]2CC[C@@]1(C)O |  | 87.1 µM (active)
35 | COC(=O)C1=C(C)NC(C)=C(C(=O)OCC(C)C)C1c1ccccc1[N+](=O)[O-] (stereo not given) | inactive | 20.6 µM (active)
36 | CN(C)CCCN(C)C | inactive | 
37 | O=c1cc[nH]c(=S)[nH]1 | inactive | 
38 | OC1OCCOC1O (stereo not given) | inactive | 
